Sampled rows, rich in hits. Any-hit rate of the full collection: about 18%.
TDP1 inh: TDP1 (human) enzyme inhibition; Potency, µM (series often up to 130 µM), for inactives: at the top dose activity change, negative = inhibition, actives largely listed as inhibitors; Q9NUW8; recombinant TDP1, AlphaScreen DNA substrate cleavage; AID 485290; actives 0.28% (n = 350,000); also: nearly all actives have a fitted effect of over 40% in size
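Enzyme-compound mixtures sat 15 min at room temperature, followed by a 5 min reaction with 15 nM final substrate and 10 min with AlphaScreen beads. Recombinant human Tdp1 was used at 1 nM final.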
GCN5L2 inh: GCN5L2 (KAT2A) acetyltransferase inhibition | Q92830 | GCN5L2 HAT assay, ThioGlo1 CoA-SH fluorescence | Potency, µM (series often up to 58.9 µM), for inactives: at the top dose activity change, negative = inhibition, usual class: inhibitors | actives 0.21% (n = 390,000) | AID 504327
Target sequence (Q92830 whole entry, looked up): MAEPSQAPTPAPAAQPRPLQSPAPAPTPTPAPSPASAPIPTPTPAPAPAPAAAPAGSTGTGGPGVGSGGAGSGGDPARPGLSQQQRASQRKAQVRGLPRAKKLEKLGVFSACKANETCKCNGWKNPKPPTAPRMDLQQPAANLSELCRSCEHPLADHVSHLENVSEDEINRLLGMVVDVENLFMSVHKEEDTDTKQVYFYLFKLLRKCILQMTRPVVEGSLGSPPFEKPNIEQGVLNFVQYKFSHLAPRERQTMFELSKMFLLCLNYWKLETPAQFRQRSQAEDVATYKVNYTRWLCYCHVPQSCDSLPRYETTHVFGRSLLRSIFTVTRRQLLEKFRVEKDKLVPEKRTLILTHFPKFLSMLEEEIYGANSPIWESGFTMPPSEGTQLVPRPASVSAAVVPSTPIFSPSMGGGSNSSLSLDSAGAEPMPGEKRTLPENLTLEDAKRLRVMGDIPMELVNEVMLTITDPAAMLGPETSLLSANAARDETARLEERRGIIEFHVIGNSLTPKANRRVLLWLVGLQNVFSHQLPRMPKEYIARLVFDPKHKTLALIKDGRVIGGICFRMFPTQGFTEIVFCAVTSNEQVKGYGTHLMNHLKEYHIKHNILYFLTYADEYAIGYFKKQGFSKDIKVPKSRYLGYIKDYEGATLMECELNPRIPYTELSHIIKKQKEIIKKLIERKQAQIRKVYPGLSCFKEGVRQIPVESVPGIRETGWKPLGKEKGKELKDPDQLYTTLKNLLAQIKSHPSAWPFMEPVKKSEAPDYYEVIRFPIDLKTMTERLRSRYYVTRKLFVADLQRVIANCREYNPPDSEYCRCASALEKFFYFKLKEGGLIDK
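GCN5L2 (20 nM) in 50mM HEPES pH 7.5, 0.1mM EDTA, 0.01% Tween-20 preincubated 15 min with compounds at room temperature. Reaction started with H3(1-25) 75uM, acetyl-CoA 70uM, ThioGlo1 50uM; CoA-thiol fluorescence (Ex340/Em540) read at 0 and 20 min.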
TDP1 cell CPT: DT40-hTDP1 cell growth loss with CPT; chicken DT40 Tdp1-/-;hTDP1 cells + 20 nM CPT, ATP luminescence, 48 h; Potency, µM (top dose mostly 46.2 µM), for inactives: at the top dose activity change, negative = growth inhibition, most hits filed as inhibitors; actives 12% (n = 420,000); also: nearly all actives have a fitted effect of over 55% in size
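Cell growth measured by CellTiter-Glo luminescence after a minimum 48 h, 37 C compound exposure with 20 nM CPT in Tdp1-knockout DT40 cells stably expressing hTDP1, seeded 400/well; qHTS titration format.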
VDR inh: vitamin D3 receptor (human) inhibition. P11473. VDR-SRC2-3 peptide fluorescence polarization, 2 h. Potency, µM, for the others: max response, negative = inhibition, actives largely listed as inhibitors. actives 0.93% (n = 400,000). AID 504847
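VDR–SRC2-3 interaction, FP format. Cmpds 23 nl via pintool, brief spin, 2 h ambient incubation.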
DT40 TDP1 no CPT: qHTS for Inhibitors of human tyrosyl-DNA phosphodiesterase 1 (TDP1): qHTS in cells in absence of CPT; actives 15% (n = 420,000); Potency, µM (doses to about 46.2 µM), without a hit: at the highest dose activity change, negative = growth inhibition, hits mostly inhibitors; DT40 Tdp1-/- hTDP1 cells, no CPT, ATP luminescence, 48 h; AID 686978, 2013; also: nearly all actives have a fitted effect of over 55% in size
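Luminescent ATP content (CellTiter-Glo) served as the growth readout. Knockout chicken DT40 cells expressing human TDP1 were exposed to compounds without camptothecin for a minimum 48 hr at 37 °C.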
PLK1 PBD inh: blocks phosphopeptide binding to human PLK1 polo-box domain; Plk1 PBD binding of FITC phosphopeptide, fluorescence polarization; Potency, µM, inactives show max response, negative = inhibition, hits mostly inhibitors; actives 2.8% (n = 360,000); also: series mostly up to about 57 µM; nearly all actives have a fitted effect of over 65% in size
* = called active by the depositor; ? = inconclusive; nt = no result given; ! = not active in a repeat; [ ] = dose if it differs, or a comment. Calls follow the shape of the dose curve; as a rule, active = well fitted curve in the direction sought with a large enough effect; inconclusive = small, poorly fitted or top-dose-only effect, or another doubt; inactive = no such curve, though single readings can be large; an effect the other way counts as inactive or inconclusive. % is scaled to controls: 0 for no effect and ±100 for the full control effect; potency is read from the fitted curve at half-maximal effect.

SMILES	TDP1 inh	GCN5L2 inh	TDP1 cell CPT	VDR inh	DT40 TDP1 no CPT	PLK1 PBD inh
COc1cc2c(cc1O)CC1c3c(cc(O)c(OC)c3-2)CCN1C (stereo not given)	14%[56.1 µM]	-7%	-28%	2%	-25%	-6%
O=C(NCCc1ccccc1)[C@@H]1CC=C[C@@H]2CCN(Cc3ccc(Cl)c(Cl)c3)C(=O)[C@@H]21	nt	nt	4µM*	2%	10µM*	-10%
[Cd+2].[Cl-].[Cl-]	3%	nt	nt	nt	nt	nt
Cl/C=C\Cl	9%	nt	nt	nt	nt	nt
CC(=O)N1CCc2cc(S(=O)(=O)N3CCN(c4ccc(C)cc4)C(C)C3)ccc21 (stereo not given)	-2%[12.3 µM]	-3%	23µM*	-16%	21µM*	nt
O=C(NCCN1CCC(n2c(=O)[nH]c3ccccc32)CC1)c1ccc2ccccc2c1	nt	nt	23µM*	nt	?	-4%
CCOC(=O)c1ccc(N=C(CC)c2c(O)n(C)c(=O)n(C)c2=O)cc1	3%	-23%	?	-5%	18µM*	-5%
Cc1ccccc1NC(=O)CSc1nc2ccccc2c2nc(CCn3c(C)nc4ccccc43)nn12	3%	-3%	15µM*	-8%	18µM*	nt
COc1ccc(OCC(=O)N2CCN(CCc3ccccn3)CC2)cc1	-3%	-13%	5%	3%	-15%	nt
CC[C@@H](CO)NC(=O)[C@@H]1C=C2c3cccc4c3c(cn4C)C[C@H]2N(C)C1	-3%	?	-21%	28µM*!	-9%	-12%
C[C@@H]1O[C@@H](O[C@@H]2C=C3CC[C@@H]4[C@@H](CC[C@]5(C)[C@H](c6ccc(=O)oc6)CC[C@@]45O)[C@@]3(C)CC2)[C@H](O)[C@H](O)[C@H]1O	nt	nt	0.28µM*	nt	?	nt
CN(C)CCN=Cc1c(O)n(CCC2=CCCCC2)c(=O)[nH]c1=O	0%	-2%	-3%	-8%	14%	-7%
O/N=C/c1c[nH]c2ccccc12	1%	1%	20%	-2%	-16%	-12%
CCCCCn1c(=O)c(C(=O)Nc2ccccc2S(N)(=O)=O)c(O)c2ccccc21	-3%	0%	6.5µM*	-3%	4.6µM*	-9%
CCCCC/C=C\C/C=C\C/C=C\C/C=C\CCCCOC(CO)CO	-9%	3%	nt	-7%	nt	nt
C[C@@H]1O[C@H](O[C@@H]2C=C3CC[C@H]4[C@@H](CC[C@]5(C)[C@@H](c6ccc(=O)oc6)CC[C@]45O)[C@@]3(C)CC2)[C@@H](O)[C@H](O)[C@@H]1O	12%[21 µM]	-9%[21.4 µM]	nt	-10%	nt	nt
Cc1cc(C)cc(NC(=S)NC2CC3CCC(C2)N3Cc2ccco2)c1 (stereo not given)	4%	-22%	?	-11%	16µM*	-9%
COc1ccc(-c2cc(C(F)(F)F)n3nc(C(=O)N4CCC5(CC4)OCCO5)cc3n2)cc1OC	0%	nt	-23%	-9%	21µM*	-9%
N#Cc1ccc(NC(=O)CN2C(=O)NC3(CCCCCCC3)C2=O)cc1Cl	-1%	-11%	12µM*	-3%	7.3µM*	-3%
CC(N)Cc1ccccc1Sc1ccc(O)cc1 (stereo not given)	2%	-3%	nt	nt	nt	nt
CC(C)c1c(C(=O)N(C)Cc2cccc3ncccc23)cnn1-c1nccc(-c2ccccc2F)n1	nt	nt	4.1µM*	nt	8.2µM*	nt
O=C1/C(=C\c2ccccc2)C2OCC=C3CN4CCC56c7ccccc7N1C5C2C3CC46 (stereo not given)	nt	-3%	21µM*	-15%	?	2%
Brc1ccc(-[n+]2c(-c3ccccc3)cc(-c3ccccc3)cc2-c2ccccc2)cc1	4%	-3%	10µM*	-21%	2.6µM*	-15%
Nc1ccccc1-[n+]1c(-c2ccccc2)cc(-c2ccccc2)cc1-c1ccccc1	0%	-9%	6.5µM*	-6%	5.8µM*	1%
O=C(CCCCCCCCCCC(=O)NCc1cccnc1)NCc1cccnc1	1%	-3%	?	-7%	?	-1%
SMILES	TDP1 inh	GCN5L2 inh	TDP1 cell CPT	VDR inh	DT40 TDP1 no CPT	PLK1 PBD inh
CCCN1CCc2cccc3c2[C@H]1Cc1ccc(O)c(O)c1-3	nt	-13%	-85%	7.9µM*!	?	-11%
CC(C)(O)C(=O)Nc1ccc([N+](=O)[O-])c(C(F)(F)F)c1	1%	2%	?	-10%	15µM*	0%
COC(=O)c1cc(C(O)(C(=O)OC)C(F)(F)F)c(/N=C/N(C)C)s1 (stereo not given)	2%	-5%	-4%	-4%	0%	-1%
Cc1ccc(O)c(C(CCN(C(C)C)C(C)C)c2ccccc2)c1 (stereo not given)	5%	-18%	-10%	-4%	-17%	nt
CCCOc1ccc(C(=O)Nc2ccc(-c3cc4ccccc4oc3=O)c(C)c2)cc1	-2%[2.28 µM]	-8%	10µM*	-15%	5.2µM*	nt
CCOP(=S)(OCC)SCC(=O)NC(C(=O)O)C(C)C (stereo not given)	-6%	2%	4%	4%	3%	-3%
CC1CCCN(CC(=O)N2CCCc3ccccc32)C1 (stereo not given)	3%	-8%	0%	15%	-5%	-6%
CC[C@H](C)C(=O)O[C@@H]1[C@H](O)[C@@H]2[C@H](CN3C[C@@H](C)CC[C@@H]3[C@@]2(C)O)[C@@H]2C[C@@]34O[C@@]5(O)[C@@H](OC(=O)[C@](C)(O)CC)CC[C@@]3(C)[C@H]5[C@H](OC(C)=O)[C@@H](OC(C)=O)[C@H]4[C@]12O	8%[56.1 µM]	7%[21.4 µM]	nt	-2%	nt	nt
Cc1ccccc1NC(=O)NCCN1CC1	1%	0%	4.1µM*	-14%	7.3µM*	-6%
NC(CCCP(=O)(O)O)C(=O)O (stereo not given)	5%[56.1 µM]	-10%	nt	-7%	nt	nt
Cc1ccc(C2C(=O)NC(=O)NC2=O)cc1	nt	nt	-1%	17%	-24%	-10%
Cc1ccc(/C=C2\C(=O)NC(=O)N(Cc3ccccc3Cl)C2=O)o1	1%	-8%	?	105%	?	0.84µM*
COC(=O)C1=C(c2ccccc2)C[C@@H]2CC[C@H]1N2C(=O)NC(C)C	nt	nt	-16%	-14%	nt	-9%
Cc1ccc(Cl)cc1NC(=O)N(Cc1ccc2c(c1)OCO2)C1CCN(Cc2ccccc2)CC1	4%	-1%	?	-14%	13µM*	nt
CN(C)C1C(=O)C(C(N)=O)=C(O)[C@@]2(O)C(=O)C3=C(O)c4c(O)ccc(Cl)c4[C@](C)(O)C3CC12 (stereo not given in full)	?	-26%	16µM*	?	18µM*	nt
COc1ccc2c3c1O[C@H]1[C@@H](O)C=C[C@H]4[C@@H](C2)NCC[C@@]341	nt	nt	-7%[92.5 µM]	nt	?	nt
CN1CCC2(O)OCCCC2C1 (stereo not given)	-6%	9%	11%	-14%	-11%	-10%
